Columns and labels:
Settings in all cases: concentration: 1 μM, replicates: in singlicate; n = 1
ASK2 = system: T1, ASK2
T1 construct: gene MAP3K6

AURKA = system: AURKA
AURKB = system: AURKB
AURKC = system: AURKC
AXL = system: AXL
BIKE = system: T2, BIKE
T2 construct: gene BMP2K

BLK = system: BLK
BMPR1A = system: BMPR1A
BMPR1B = system: BMPR1B
BMPR2 = system: BMPR2
BMX = system: BMX
BRAF = system: BRAF
BRK = system: T3, BRK
T3 construct: gene PTK6

BRSK1 = system: BRSK1
BRSK2 = system: BRSK2
BTK = system: BTK
BUB1 = system: BUB1
CAMK1B = system: CAMK1B
CAMK1D = system: CAMK1D
CAMK1G = system: CAMK1G
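Further: KINOMEscan kinase panel screen.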

| Compound | %Inh (ASK2) [%] | %Inh (AURKA) [%] | %Inh (AURKB) [%] | %Inh (AURKC) [%] | %Inh (AXL) [%] | %Inh (BIKE) [%] | %Inh (BLK) [%] | %Inh (BMPR1A) [%] | %Inh (BMPR1B) [%] | %Inh (BMPR2) [%] | %Inh (BMX) [%] | %Inh (BRAF) [%] | %Inh (BRK) [%] | %Inh (BRSK1) [%] | %Inh (BRSK2) [%] | %Inh (BTK) [%] | %Inh (BUB1) [%] | %Inh (CAMK1B) [%] | %Inh (CAMK1D) [%] | %Inh (CAMK1G) [%] |
| --- | --- | --- | --- | --- | --- | --- | --- | --- | --- | --- | --- | --- | --- | --- | --- | --- | --- | --- | --- | --- |
| O=C(Nc1cccc(-c2nn3ncccc3c2-c2ccnc(Nc3ccccc3)n2)c1)c1c(F)cccc1F [GSK198271] | 6 | 65 | 32 | 64 | 100 | 16 | 97.5 | 0 | 0 | 0 | 89 | 90.9 | 94.5 | 4 | 0 | 99.4 | 32 | 9 | 25 | 11 |
| COc1cc(Nc2ncc3c(C)nc(-c4cc5ccccc5[nH]4)n3n2)cc(OC)c1OC [GW869516] | 0 | 0 | 1 | 26 | 26 | 9 | 60 | 22 | 0 | 0 | 25 | 0 | 36 | 0 | 14 | 0 | 0 | 0 | 8 | 0 |
| Fc1ccc(-c2ncn(C3CCNCC3)c2-c2ccnc(Oc3ccc(-c4ccccc4)cc3)n2)cc1 [SB-245391] | 12 | 53 | 39 | 0 | 18 | 0 | 20 | 18 | 2 | 46 | 0 | 23 | 7 | 14 | 16 | 57 | 20 | 4 | 30 | 4 |
| Nc1ncc(-c2cccnc2)c2scc(-c3ccc4c(c3)CCN4C(=O)Cc3ccccc3)c12 [GSK683281] | 10 | 25 | 70 | 70 | 89 | 16 | 82 | 6 | 0 | 3 | 20 | 0 | 68 | 27 | 0 | 0 | 0 | 0 | 22 | 21 |
| COc1cccc(C2=C(Nc3ccc(Cl)c(C(=O)O)c3)C(=O)NC2=O)c1 [SB-390769] | 100 | 0 | 39 | 23 | 3 | 16 | 10 | 0 | 0 | 100 | 0 | 13 | 38 | 0 | 0 | 25 | 44 | 28 | 0 | 0 |
| Cn1cc(-c2[nH]c3cc(NC(=O)[C@H](N)C4CCCCC4)cc4c3c2C=NNC4=O)cn1 | 0 | 100 | 99.7 | 99.3 | 99.9 | 100 | 99.5 | 19 | 87 | 22 | 13 | 39 | 14 | 31 | 61 | 94.2 | 100 | 87 | 90.4 | 0 |
| O=C(Nc1cccc(Oc2ccc3nc(NC(=O)C4CC4)cn3n2)c1)c1ccccc1C(F)(F)F | 0 | 89 | 92.8 | 77 | 75 | 79 | 25 | 0 | 0 | 0 | 0 | 65 | 0 | 6 | 0 | 16 | 0 | 0 | 3 | 0 |
| CCn1c(-c2nonc2N)nc2c(C#CC(C)(C)O)nc(OC[C@H](N)c3ccccc3)cc21 [GSK943949] | 0 | 37 | 0 | 4 | 13 | 19 | 0 | 0 | 9 | 1 | 2 | 42 | 0 | 0 | 50 | 0 | 13 | 0 | 10 | 0 |

From publication PMC5540273 (PLoS ONE, 2017)
